The panel holds about 79,000 compounds, 15% with a hit somewhere; the sample as a whole holds those more often. Active and inactive are the calls of the source. No stated cut-off is given here; in the data, active means growth inhibition above about 70%; inactive means the rest. Where a SMILES comes first, the peptide text is derived from it. [ ]: non-standard residue; d: D form. The star is where a group is joined. Phe(2-OMe) = COc1ccccc1C[CH](N)C(=O)O; Cbz = O=C(OCc1ccccc1)*; OBn = c1ccc(CO*)cc1
Columns and labels:
[1] = NCI Yeast Anticancer Drug Screen. Data for the rad50 strain (AID 155);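 further: 0% = growth of vehicle-only cultures of the same strain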; conditions: S. cerevisiae rad50 strain growth inhibition, hits give high values
Method in brief: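 Growth of the mutant yeast was measured after compound exposure and referenced to vehicle-treated cultures.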

[2] = NCI Yeast Anticancer Drug Screen. Data for the mec2-1 strain (AID 157); conditions: S. cerevisiae mec2-1 strain, hits give high values
Method in brief: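 Cells of the genetically defined mec2-1 yeast strain are incubated with test compound. Inhibition of growth is calculated against vehicle-treated controls.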

[3] = NCI Yeast Anticancer Drug Screen. Data for the sgs1 mgt1 strain (AID 161);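 further: 0% = growth of cultures given vehicle only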; conditions: S. cerevisiae sgs1 mgt1 strain, hits give high values
Method in brief: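 Inhibition of yeast growth, normalised to vehicle-treated controls, is reported for a strain bearing genetic alterations in DNA damage repair.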

[4] = NCI Yeast Anticancer Drug Screen. Data for the cln2 rad14 strain (AID 165);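 further: 0% = growth equal to vehicle treated cultures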; conditions: S. cerevisiae cln2 rad14 strain, hits give high values
Method in brief: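 The screen exposed genetically defined yeast (cln2 rad14) to test compounds and scored growth inhibition relative to vehicle-treated controls.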

[5] = NCI Yeast Anticancer Drug Screen. Data for the bub3 strain (AID 167); conditions: S. cerevisiae bub3 mutant strain, hits give high values
Method in brief: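 Whole-cell yeast assay. The mutant strain was incubated with compounds, and growth inhibition was determined by comparison with vehicle-treated cells.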

[6] = NCI Yeast Anticancer Drug Screen. Data for the mlh1 rad18 strain (AID 175); conditions: S. cerevisiae mlh1 rad18 strain growth inhibition, hits give high values
Method in brief: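 Compound-treated yeast growth, normalised to vehicle controls. Strain bears defined DNA repair mutations.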

[7] = at 5.0 µM (retest, dose inferred, filed as 0.5)
[8] = at 50.0 µM (retest, dose inferred, filed as 5.0)

Measured: growth inhibition

CC(=O)O[C@H]1CC[C@@]2(C)C(CC[C@]3(C)C2CC=C2[C@@H]4CC(C)(C)CC[C@]4(C(=O)NCCN(C)C)CCC23C)C1(C)C (stereo not given in full)
active: [1]; [8] 94% | [1]; at 50.0 µM 77% | [2]; [8] 98% | [2]; at 50.0 µM 95.4% | [3]; [8] 98% | [3]; at 50.0 µM 72.7% | [5]; [8] 87% | [6]; [8] 93% | [6]; at 50.0 µM 97.7%
inactive: [1]; [7] -3% | [2]; [7] -2% | [3]; [7] -2% | [4]; [7] -4% | [4]; [8] 57% | [4]; at 50.0 µM 5.3% | [5]; [7] -2% | [5]; at 50.0 µM -21.4% | [6]; [7] -2%

Cc1cc(=O)c2c(ccc3cc4ccccc4cc32)[nH]1
inactive: [1]; [7] -6% | [1]; [8] 41% | [1]; at 50.0 µM 66.8% | [2]; [7] 0% | [2]; [8] 58% | [2]; at 50.0 µM 38.1% | [3]; [7] -16% | [3]; [8] 54% | [3]; at 50.0 µM 45.8% | [4]; [7] -5% | [4]; [8] 17% | [4]; at 50.0 µM 43.8% | [5]; [7] -7% | [5]; [8] 22% | [5]; at 50.0 µM 39.6% | [6]; [7] 14% | [6]; [8] 49% | [6]; at 50.0 µM 59.1%

CC(CCCN(C)Cc1ccccc1)Nc1ccnc2cc(Cl)ccc12 (stereo not given)
active: [1]; [7] 88% | [1]; [8] 99% | [1]; at 50.0 µM 99% | [2]; [8] 100% | [2]; at 50.0 µM 98.3% | [3]; [7] 99% | [3]; [8] 99% | [3]; at 50.0 µM 99.5% | [4]; [8] 99% | [4]; at 50.0 µM 99.4% | [5]; [7] 86% | [5]; [8] 99% | [5]; at 50.0 µM 99.5% | [6]; [7] 99% | [6]; [8] 99% | [6]; at 50.0 µM 98%
inactive: [2]; [7] 53% | [4]; [7] 41%

COC(=O)Cc1nc2ccccc2s1
inactive: [1]; [7] 1% | [2]; [7] -9% | [3]; [7] 11% | [4]; [7] 13% | [5]; [7] -10% | [6]; [7] -2%
active: [1]; [8] 99% | [1]; at 50.0 µM 99.2% | [2]; [8] 100% | [2]; at 50.0 µM 99.5% | [3]; [8] 92% | [3]; at 50.0 µM 99.3% | [4]; [8] 96% | [4]; at 50.0 µM 97.3% | [5]; [8] 100% | [5]; at 50.0 µM 98.5% | [6]; [8] 76% | [6]; at 50.0 µM 99%

COC(=O)C1(Cc2ccccc2C)Cc2ccc(C)cc2C1=O (stereo not given)
inactive: [1]; [7] -1% | [1]; [8] 22% | [1]; at 50.0 µM 49.3% | [2]; [7] -2% | [2]; [8] 28% | [2]; at 50.0 µM 25.9% | [3]; [7] 13% | [3]; [8] 47% | [3]; at 50.0 µM 64.9% | [4]; [7] -3% | [4]; [8] 4% | [4]; at 50.0 µM 31.8% | [5]; [7] 9% | [5]; at 50.0 µM 64.3% | [6]; [7] -2% | [6]; [8] 30% | [6]; at 50.0 µM 65.9%
active: [5]; [8] 71%

O=C1O/C(=C(\Cc2ccccc2)c2ccccc2)N(c2ccccc2)C1=O
inactive: [1]; [7] 5% | [1]; [8] 30% | [1]; at 50.0 µM 69.2% | [2]; [7] -6% | [2]; [8] 23% | [2]; at 50.0 µM 18.6% | [3]; [7] 0% | [3]; [8] 28% | [3]; at 50.0 µM 22.9% | [4]; [7] -5% | [4]; [8] -9% | [4]; at 50.0 µM -30.2% | [5]; [7] 0% | [5]; [8] 13% | [5]; at 50.0 µM 14.9% | [6]; [7] -6% | [6]; [8] 21% | [6]; at 50.0 µM 28.8%

C[C@]12CC[C@H](O)CC1=CC[C@@H]1C2CC[C@]2(C)C(=O)N(N)C(=O)CC12 (stereo not given in full)
inactive: [1]; [7] 7% | [2]; [7] -24% | [3]; [7] 16% | [4]; [7] 2% | [5]; [7] 16% | [6]; [7] -11%
active: [1]; [8] 92% | [1]; at 50.0 µM 83.7% | [2]; [8] 91% | [2]; at 50.0 µM 88.3% | [3]; [8] 93% | [3]; at 50.0 µM 87.8% | [4]; [8] 92% | [4]; at 50.0 µM 88.4% | [5]; [8] 93% | [5]; at 50.0 µM 86.7% | [6]; [8] 91% | [6]; at 50.0 µM 84.4%

COC(=O)C(Cc1ccccc1OC)NC(=O)C(CC(=O)OCc1ccccc1)NC(=O)OCc1ccccc1 (stereo not given) (Cbz-Asp(OBn)-[Phe(2-OMe)]-OMe; configuration not given here)
active: [1]; [8] 84% | [3]; [8] 92% | [4]; [8] 86% | [4]; at 50.0 µM 80.5% | [5]; [8] 84% | [5]; at 50.0 µM 87.8% | [6]; [8] 84%
inactive: [1]; [7] -5% | [1]; at 50.0 µM 51.5% | [2]; [7] 0% | [2]; [8] 37% | [2]; at 50.0 µM 58.2% | [3]; [7] 1% | [3]; at 50.0 µM 65.2% | [4]; [7] 16% | [5]; [7] -1% | [6]; [7] 0% | [6]; at 50.0 µM 54.8%

CC(C)(c1cc(Br)c(O)c(Br)c1)c1cc(Br)c(O)c(Br)c1
active: [1]; [7] 76% | [1]; [8] 97% | [1]; at 50.0 µM 87.2% | [2]; [7] 82% | [2]; [8] 99% | [2]; at 50.0 µM 90.7% | [3]; [7] 85% | [3]; [8] 98% | [3]; at 50.0 µM 87.9% | [4]; [7] 81% | [4]; [8] 99% | [4]; at 50.0 µM 89.5% | [5]; [7] 88% | [5]; [8] 98% | [5]; at 50.0 µM 87.5% | [6]; [7] 93% | [6]; [8] 97% | [6]; at 50.0 µM 87.5%

COC1=CC(=O)C(O)=C/C1=C\C=C\c1ccccc1
inactive: [1]; [7] 67% | [2]; [7] 59% | [4]; [7] 50% | [5]; [7] 36%
active: [1]; [8] 97% | [1]; at 50.0 µM 95% | [2]; [8] 99% | [2]; at 50.0 µM 97% | [3]; [7] 84% | [3]; [8] 99% | [3]; at 50.0 µM 97% | [4]; [8] 99% | [4]; at 50.0 µM 95.3% | [5]; [8] 98% | [5]; at 50.0 µM 96.6% | [6]; [7] 83% | [6]; [8] 99% | [6]; at 50.0 µM 96.8%

— PubChem BioAssay (NCI)
